# Assay results: PubChem BioAssay (NCATS)
# Where “and” joins values, the source holds several entries; their conditions need not be identical. Equal entries are not always repeated. Values without a mark were called inactive. Inconclusive results are not listed. Where a call stands in place of a potency, no number is given. Calls of active or inactive are those of the source. Unless noted, calls come from the whole dose curve; as a rule, active = well fitted curve in the direction sought with a large enough effect; inconclusive = small, poorly fitted or top-dose-only effect, or another doubt; inactive = no such curve, though single readings can be large; an effect the other way counts as inactive or inconclusive.
# Experiments:
# [1] = Cell Viability - MRC5 (AID 434; calls by dose curve;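 note: potency is the fitted concentration of half-maximal effect; cells exposed to compound for 40 hours at 37 °C; potency reflects cytotoxicity seen as loss of intracellular ATP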); conditions: MRC5 lung fibroblast viability, qHTS
# Method in brief: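 AC50 values come from Hill-equation fits of intracellular ATP loss, measured by CellTiter-Glo luminescence. Normal lung fibroblasts (MRC5) had 40 hr compound treatment at 37 C, normalized between DMSO and 100 uM tamoxifen.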
# [2] = Cell Viability - HUV-EC-C (AID 542); conditions: HUV-EC-C endothelial cell viability, qHTS; series mostly up to 92.2 µM;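 note: cells exposed to compound for 40 hours; nearly all actives have a fitted effect of over 35% in size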
# Method in brief: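 Cells were seeded at 1000 per well and incubated 5 hr at 37 °C before compound addition. After 40 hr at 37 °C, CellTiter-Glo reagent was added for 20 min and luminescence read. AC50 values came from Hill-equation modelling.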
# [3] = Cellular Toxicity (caspase-3) HepG2 (AID 654); conditions: HepG2 caspase-3 activation, luminescence; series mostly up to 92.2 µM;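 note: cells exposed to compound for 16 hours before reading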
# Method in brief: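 Caspase 3/7 activation in HepG2 is measured as rising luminescence after a 16 hr treatment at 37 °C. Values are scaled between DMSO basal and 100 uM tamoxifen, and AC50 is fitted with the Hill equation.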
# [4] = Cellular Toxicity (caspase-3) HUV-EC-C (AID 656); conditions: HUV-EC-C cells, caspase-3 activation (apoptosis); series mostly up to 92.2 µM
# Method in brief: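 HUV-EC-C endothelial cells, 1000/well, were pre-incubated 5 hr at 37°C, then exposed to compounds for 16 hr at 37°C. Caspase-Glo 3/7 luminescence was read after 20 min at room temperature. AC50 came from Hill fits, normalized to DMSO and 100 uM tamoxifen.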
# [5] = Cellular Toxicity (caspase-3) SHSY5Y (AID 657); conditions: SH-SY5Y caspase-3 activation; series mostly up to 91.7 µM
# Method in brief: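 SH-SY5Y human neuroblastoma cells (1500/well) were treated with compounds for 16 h at 37 °C, then Caspase-Glo 3/7 luminescence was read after 1 h at room temperature. Data normalized to DMSO and 10 uM staurosporine; AC50 from Hill fits.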
# [6] = Cellular Toxicity (caspase-3) MRC-5 (AID 659); conditions: MRC-5 cells, luminescence, normalized: DMSO 0%, 10 µM staurosporine 100%; series mostly up to 91.7 µM
# Method in brief: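 Luminescent Caspase-Glo 3/7 read-out (1 h, room temperature) after a 16 h, 37 °C compound exposure of MRC-5 lung fibroblasts at 1500 cells/well. Concentration-response AC50 from Hill equation; 0% DMSO, 100% 10 uM staurosporine.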
# [7] = Cellular Toxicity (caspase-3) Mesangial (AID 660); conditions: mesangial cells, normalized: DMSO 0%, 100 µM tamoxifen 100%; series mostly up to 91.7 µM;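 note: combined caspase 3 and 7 activity read by Caspase-Glo luminescence; cells exposed to compound for 16 h before the caspase read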
# Method in brief: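 Seed cells derived from normal human renal glomeruli, incubate 5 h, add compounds across concentrations and incubate 16 h at 37 °C. Caspase 3/7 activation is then quantified by luciferase light, with AC50 derived by Hill modeling.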
# [8] = Cellular Toxicity (caspase-3) SK-N-SH (AID 661); conditions: SK-N-SH caspase-3 activation, qHTS, DMSO as zero, staurosporine as full; series mostly up to 91.7 µM
# Method in brief: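 Cells were seeded and incubated 5 hr at 37 °C, dosed with compound over a concentration range for 16 hr, then given Caspase-Glo 3/7 reagent for 1 hr at room temperature before luminescence reading.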
# [9] = Cellular Toxicity (caspase-3) H-4-II-E (AID 663); conditions: H-4-II-E rat hepatoma; Potency: caspase-3 activation; series mostly up to 92.2 µM
# Method in brief: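 Caspase 3/7 activation measured by luminescent aminoluciferin substrate cleavage after 16 hr compound treatment of H-4-II-E cells in complete medium. Increase normalized between DMSO (basal) and 100 uM tamoxifen (100%); Hill-equation AC50 from concentration-response.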
# [10] = Cellular Toxicity (caspase-3) N2a (AID 665); conditions: N2a cells, luminescence, normalized: DMSO 0%, 10 µM staurosporine 100%; series mostly up to 92.2 µM;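 note: compound exposure lasted 16 h at 37 °C before readout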
# Method in brief: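 Caspase-3/7 activation, measured as increased luminescence from aminoluciferin release, is quantified in mouse N2a cells exposed to compounds for 16 h. Values are normalized to DMSO and 10 uM staurosporine, with AC50 derived by Hill modelling.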
# [11] = Cellular Toxicity (caspase-3) NIH 3T3 (AID 666); conditions: NIH 3T3 caspase-3 activation, apoptosis/toxicity, 0% DMSO, 100% is 100 µM tamoxifen; series mostly up to 92.2 µM
# Method in brief: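 Cells were plated at 1000 per well and incubated 5 hr at 37°C, then compound was added for 16 hr. Caspase-Glo 3/7 reagent followed for 20 min at room temperature before luminescence was read.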
# [12] = Cellular Toxicity (caspase-3) Renal Proximal Tubule (AID 667); conditions: renal proximal tubule cells, primary cells freshly taken from rat; Potency: caspase-3 activation; series mostly up to 91.7 µM;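 note: cells exposed to compound for 16 hours at 37 °C before detection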
# Method in brief: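 Primary rat proximal tubule cells, 1000/well, 5 h plating at 37 °C, then compound 16 h at 37 °C. Caspase-Glo 3/7 reagent, 1 h RT, luminescence. Normalized to DMSO (basal) and 10 uM staurosporine (100%); Hill-fit AC50.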
# [13] = MultiTox-Fluor Cytotoxicity Assay - LYMP1-001 - Dead Cells (AID 946); conditions: LYMP1-001 lymphoblastoid cells, dead-cell protease fluorescence; series mostly up to 92.2 µM
# Method in brief: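 In this qHTS, 15 uM tetraoctylammonium bromide defined 100% and DMSO defined basal activity. Lymphoblastoid cells (LYMP1-001, 2500 per well) received compound for 16 hr at 37 C before a fluorogenic dead-cell substrate readout at 485/520 nm.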
# [14] = MultiTox-Fluor Cytotoxicity Assay - LYMP1-003 - Dead Cells (AID 961); conditions: LYMP1-003 lymphoblastoid cells, dead-cell protease fluorescence; series mostly up to 92.2 µM; note: nearly all actives have a fitted effect of over 70% in size
# Method in brief: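 Acute toxicity is scored as increased dead-cell protease activity in human lymphoblastoid LYMP1-003 cells after 16 h compound exposure in complete culture medium. Activity is normalized to DMSO basal and 15 uM tetraoctylammonium bromide as full response.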
# [15] = MultiTox-Fluor Cytotoxicity Assay - LYMP1-003 - Live Cells (AID 962); conditions: LYMP1-003 lymphoblastoid cells, MultiTox-Fluor live-cell protease fluorescence; series mostly up to 92.2 µM;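 note: cytotoxic hits lower the live-cell protease signal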
# Method in brief: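 Acute cytotoxicity is scored as a drop in live-cell protease activity in human lymphoblastoid LYMP1-003 cells after 16 hr compound exposure at 37 C. AC50 values come from Hill-equation modelling of concentration-response data.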
# [16] = Cell Viability - LYMP1-003 - Assay at 24 hr (AID 963); conditions: LYMP1-003 lymphoblastoid cell viability; series mostly up to 92.2 µM
# Method in brief: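 Cytotoxicity is scored as a concentration-dependent fall in ATP-linked luciferase signal in human lymphoblastoid LYMP1-003 cells treated 24 hr at 37 C in complete culture medium.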
# [17] = qHTS Assay for Identification of Small Molecule Inducers of Hypoxia Response (AID 2120; active = well fitted curve in the direction sought with a large enough effect in the signal ratio, with a control signal flat, not every such curve was filed as active; the % refers to the signal ratio); conditions: hypoxia response reporter cells, beta-lactamase ratio readout; series mostly up to 104 µM
# Method in brief: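 Cell-based qHTS for reporter induction: hypoxia response element controlled beta-lactamase in ME-180 cells. Compounds incubated 17 h at 37 degrees C; activity from blue/green (460/530 nm) ratio, inducers ranked by AC50.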
# [18] = target: Peroxisome proliferator-activated receptor alpha (Homo sapiens) (UniProt Q07869); experiment: qHTS assay for small molecule agonists of the peroxisome proliferator-activated receptor alpha (PPARalpha) signaling pathway (AID 651778); conditions: PathHunter PPARalpha complementation, chemiluminescence, 6 h; max response: hits give high values; note: potency is the fitted concentration of half-maximal effect
# Chain of Peroxisome proliferator-activated receptor alpha (Homo sapiens) (Q07869 whole entry, looked up): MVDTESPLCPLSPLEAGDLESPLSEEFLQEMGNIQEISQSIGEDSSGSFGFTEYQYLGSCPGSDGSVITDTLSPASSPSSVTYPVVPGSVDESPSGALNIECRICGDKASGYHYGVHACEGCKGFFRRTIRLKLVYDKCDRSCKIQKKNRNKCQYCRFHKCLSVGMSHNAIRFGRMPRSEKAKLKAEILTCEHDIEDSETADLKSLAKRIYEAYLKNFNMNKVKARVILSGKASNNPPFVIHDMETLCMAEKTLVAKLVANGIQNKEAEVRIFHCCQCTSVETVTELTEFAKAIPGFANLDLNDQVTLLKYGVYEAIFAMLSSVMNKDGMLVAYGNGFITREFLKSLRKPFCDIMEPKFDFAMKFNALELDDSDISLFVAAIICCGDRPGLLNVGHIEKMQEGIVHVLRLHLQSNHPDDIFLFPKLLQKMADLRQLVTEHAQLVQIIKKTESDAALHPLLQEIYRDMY
# Method in brief: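 Chemiluminescence from complemented enzyme reported PPARalpha activation in cells after 6 hr of compound treatment at 37 C. The detection reagent was incubated for 60 min at room temperature, and compounds were scored as agonists.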
# [19] = qHTS assay for small molecule agonists of the antioxidant response element (ARE) signaling pathway measured by Nrf2-dependant transcriptional activity - cell viability counter screen (AID 720653; active = well fitted curve in the direction sought with a large enough effect in the repeat runs; an effect the other way counts as inactive or inconclusive); conditions: ARE-bla HepG2 viability, CellTiter-Glo ATP luminescence, 16 h; max response: hits give low values
# Method in brief: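 Cytotoxicity counter screen: intracellular ATP quantified by CellTiter-Glo luminescence in the same ARE-bla HepG2 plates, after 16 h compound exposure and a 2 h beta-lactamase substrate step.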
# [20] = qHTS assay for cell viability of the p53RE-bla HCT-116 cell line (AID 743292); conditions: p53RE-bla HCT-116 viability, ATP luminescence, 16 h; series mostly up to 95 µM; note: nearly all actives have a fitted effect of over 55% in size
# Method in brief: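 CellSensor p53RE-bla HCT-116 cells (4,000/well) pre-incubated 5 h at 37 C, then exposed to compounds in DMSO for 16 h at 37 C. Viability read as ATP content by CellTiter-Glo luminescence after 30 min at room temperature.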
compound,measurement,setting,value
CC(C)OCC1CO1 (stereo not given),Potency,[1],> 92 µM
same,Potency,[2],inactive
same,Potency,[3],inactive
same,Potency,[4],inactive
same,Potency,[5],inactive
same,outcome,[6],inactive
same,outcome,[7],inactive
same,outcome,[8],inactive
same,Potency,[9],inactive
same,outcome,[10],inactive
same,outcome,[11],inactive
same,Potency,[12],inactive
same,Potency,[13],inactive
same,Potency,[14],inactive
same,Potency,[15],inactive
same,Potency,[16],inactive
same,Potency,[17],inactive
same,max response,[18],-4.21%
same,max response,[19],0.394%
same,Potency,[20],inactive
C=Cc1cccc(C)c1,Potency,[1],> 92 µM
same,Potency,[2],inactive
same,Potency,[3],inactive
same,Potency,[4],inactive
same,Potency,[5],inactive
same,outcome,[6],inactive
same,outcome,[7],inactive
same,outcome,[8],inactive
same,Potency,[9],inactive
same,outcome,[10],inactive
same,outcome,[11],inactive
same,Potency,[12],inactive
same,Potency,[13],inactive
same,Potency,[14],inactive
same,Potency,[15],inactive
same,Potency,[16],inactive
same,Potency,[17],inactive
same,max response,[18],-4.17%
same,max response,[19],10.9%
same,Potency,[20],inactive
Cc1ccc(N)cc1[N+](=O)[O-],Potency,[1],> 92 µM
same,Potency,[2],inactive
same,Potency,[3],inactive
same,Potency,[4],inactive
same,Potency,[5],inactive
same,outcome,[6],inactive
same,outcome,[7],inactive
same,outcome,[8],inactive
same,Potency,[9],inactive
same,outcome,[10],inactive
same,outcome,[11],inactive
same,Potency,[12],inactive
same,Potency,[13],inactive
same,Potency,[14],inactive
same,Potency,[15],inactive
same,Potency,[16],inactive
same,Potency,[17],inactive
same,max response,[18],-0.223%
same,max response,[19],-10.7%
same,Potency,[20],inactive
CCCCCCCCOc1ccc(C(=O)O)cc1,Potency,[1],> 92 µM
same,Potency,[2],inactive
same,Potency,[3],inactive
same,Potency,[4],inactive
same,Potency,[5],inactive
same,outcome,[6],inactive
same,outcome,[7],inactive
same,outcome,[8],inactive
same,Potency,[9],inactive
same,outcome,[10],inactive
same,outcome,[11],inactive
same,Potency,[12],inactive
same,Potency,[13],inactive
same,Potency,[14],inactive
same,Potency,[15],inactive
same,Potency,[16],inactive
same,Potency,[17],inactive
same,Potency,[18],7.08 µM (active)
same,max response,[19],-6.08%
same,Potency,[20],inactive
OCC(CO)(CBr)CBr,Potency,[1],> 92 µM
same,Potency,[2],inactive
same,Potency,[3],inactive
same,Potency,[4],inactive
same,Potency,[5],inactive
same,outcome,[6],inactive
same,outcome,[7],inactive
same,outcome,[8],inactive
same,Potency,[9],inactive
same,outcome,[10],inactive
same,outcome,[11],inactive
same,Potency,[12],inactive
same,Potency,[13],inactive
same,Potency,[14],inactive
same,Potency,[15],inactive
same,Potency,[16],inactive
same,Potency,[17],inactive
same,max response,[18],-0.558% and -3.38%
same,max response,[19],9.25% and 7.51%
same,Potency,[20],inactive
CCCCC(CC)COC(=O)COc1ccc(Cl)cc1Cl (stereo not given),Potency,[1],> 92 µM
same,Potency,[2],inactive
same,Potency,[3],inactive
same,Potency,[4],inactive
same,Potency,[5],inactive
same,outcome,[6],inactive
same,outcome,[7],inactive
same,outcome,[8],inactive
same,Potency,[9],inactive
same,outcome,[10],inactive
same,outcome,[11],inactive
same,Potency,[12],inactive
same,Potency,[13],inactive
same,Potency,[14],inactive
same,Potency,[15],inactive
same,Potency,[16],inactive
same,Potency,[17],inactive
same,max response,[18],-1.4% and -1.03%
same,max response,[19],-8.61% and -1.82%
same,Potency,[20],inactive
